Laboratory results as given in ChEMBL document CHEMBL1961873, “Compounds: GSK PKIS; Assays: Nanosyn kinase panel” (2012).

Biological target: Receptor-type tyrosine-protein kinase FLT3 (Homo sapiens) (UniProt P36888)
Settings: at 0.1 µM

Sequence of Receptor-type tyrosine-protein kinase FLT3 (Homo sapiens) (P36888 whole entry): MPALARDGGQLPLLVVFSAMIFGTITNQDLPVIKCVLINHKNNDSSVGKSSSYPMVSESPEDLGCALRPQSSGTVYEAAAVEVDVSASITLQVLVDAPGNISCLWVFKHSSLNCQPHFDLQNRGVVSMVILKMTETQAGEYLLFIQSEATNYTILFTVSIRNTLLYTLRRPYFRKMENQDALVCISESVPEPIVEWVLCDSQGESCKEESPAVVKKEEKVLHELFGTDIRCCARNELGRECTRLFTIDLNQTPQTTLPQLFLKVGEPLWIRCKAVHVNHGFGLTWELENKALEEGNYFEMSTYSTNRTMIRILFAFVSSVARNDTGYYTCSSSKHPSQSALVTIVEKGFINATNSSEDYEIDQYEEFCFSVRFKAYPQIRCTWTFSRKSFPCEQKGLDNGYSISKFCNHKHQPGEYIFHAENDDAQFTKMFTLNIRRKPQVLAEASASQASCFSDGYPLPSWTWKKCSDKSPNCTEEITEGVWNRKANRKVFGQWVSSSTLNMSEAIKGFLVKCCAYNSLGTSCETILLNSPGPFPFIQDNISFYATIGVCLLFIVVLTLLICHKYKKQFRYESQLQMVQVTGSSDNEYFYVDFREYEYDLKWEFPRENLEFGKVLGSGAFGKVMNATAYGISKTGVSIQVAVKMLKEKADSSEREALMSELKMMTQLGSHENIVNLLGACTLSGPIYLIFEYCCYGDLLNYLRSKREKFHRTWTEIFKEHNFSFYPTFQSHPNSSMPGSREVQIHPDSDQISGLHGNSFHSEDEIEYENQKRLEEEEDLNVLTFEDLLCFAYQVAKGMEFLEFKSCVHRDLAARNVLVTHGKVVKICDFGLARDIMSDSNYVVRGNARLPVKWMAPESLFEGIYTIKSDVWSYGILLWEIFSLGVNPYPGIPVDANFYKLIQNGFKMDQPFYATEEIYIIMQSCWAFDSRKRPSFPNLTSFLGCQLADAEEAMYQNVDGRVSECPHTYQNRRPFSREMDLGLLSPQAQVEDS

SMILES | inhibition [%]
Fc1ccc(-c2nn3ccccc3c2-c2ccncc2)cc1 | -0.06
NS(=O)(=O)c1ccc(N/N=C2\C(=O)Nc3ccc4ncccc4c32)cc1 | 23.9
CCc1nn2ncccc2c1-c1ccnc(NC2CC2)n1 | 3.16
O=C(Nc1n[nH]c2cc(-c3ccc(F)cc3)ccc12)C1CC1 | 1.99
CCCN1CCC(c2ccc(Nc3nc(Nc4cc(F)ccc4C(N)=O)c4cc[nH]c4n3)c(OC)c2)CC1 | 4.46
CCCN(CCS(C)(=O)=O)Cc1ccc(-c2ccc3ncnc(Nc4ccc(OCc5cccc(F)c5)c(Cl)c4)c3c2)o1 | 0.88
CCn1cc(-c2ccnc3[nH]ccc23)c(-c2cccc(NC(=O)Nc3ccc(OCc4ccccc4)cc3)c2)n1 | -1.9
NS(=O)(=O)c1ccc(Nc2ncc(-c3ccccc3)o2)cc1 | 35.3
Cc1ccc(O)cc1Nc1ccnc2cc(-c3ccccn3)ccc12 | 3.74
COc1cc2ncn(-c3cc(OCc4ccccc4C(F)(F)F)c(C(=O)N(C)C)s3)c2cc1OC | -1.41
COc1ccc(-c2nn3ncccc3c2-c2ccnc(Nc3ccc4c(c3)OCCO4)n2)cc1 | -1.66
COc1cccc(-n2ncc3c(N/N=C/c4ccc(F)cc4)ncnc32)c1 | 3.58
COc1cc(Nc2nccc(Nc3ccc4c(C)n[nH]c4c3)n2)cc(OC)c1OC | 57.8
COc1ccc(-c2cc3c(N)ncnc3o2)cc1 | -0.73
Nc1ncc(-c2cccc(S(N)(=O)=O)c2)c2scc(-c3ccc(F)c(Cl)c3)c12 | 1.34
COC(=O)c1sc(-n2cnc3cc(OC)c(OC)cc32)cc1OCc1ccccc1C(F)(F)F | 2.55

SMILES | inhibition [%]
Clc1ccc(-c2nn3ncccc3c2-c2ccnc(Nc3ccccc3)n2)cc1 | 0.8
CC(=O)NCc1cccc(C#Cc2cncnc2Nc2ccc(OCc3cccc(F)c3)c(Cl)c2)c1 | 0.26
COc1cc2c(cc1Nc1nc(Nc3ccsc3C(N)=O)c3cc[nH]c3n1)N(C(=O)CN(C)C)CCC2(C)C | 4.2
Cc1cccc(Nc2ncc(-c3ccccc3)o2)c1 | 39.8
CCn1c(-c2nonc2N)nc2cnc(Oc3cccc(NC(=O)c4ccc(N(C)C)cc4)c3)cc21 | 0.6
COc1ccc(-c2oc3ncnc(N)c3c2-c2ccc(NC(=O)Nc3cc(C(F)(F)F)ccc3F)cc2)cc1 | 22.1
COc1cc(/C=N/Nc2ncnc3[nH]ncc23)ccc1O | 3.29
CN1CCC(n2cnc(-c3ccc(F)cc3)c2-c2ccnc(Nc3ccccc3)n2)CC1 | 0.8
CNC(=O)c1cccc(C#Cc2cncnc2Nc2ccc(OCc3cccc(F)c3)c(Cl)c2)c1 | 1.74
CCOc1ccc2c(-c3ccnc(Nc4cccc(C(F)(F)F)c4)n3)cnn2n1 | -0.37
CCN1CCC(CC(=O)Nc2n[nH]c3nnc(-c4cccc(F)c4F)cc23)CC1 | 3.74
FC(F)(F)c1cccc(-c2nn3ncccc3c2-c2ccnc(Nc3ccc4c(c3)OCCO4)n2)c1 | 0.74
CN(C)CCOc1ccc(-c2nc(-c3ccncc3)c(-c3ccc4c(c3)CC/C4=N\O)[nH]2)cc1 | 2.67
Cc1cccc2c1NC(=O)/C2=N\Nc1ccc(S(N)(=O)=O)cc1 | 2.88
COc1cccc(-c2c[nH]c3c(N/N=C/c4ccncc4)ncnc23)c1 | 6.9
COc1ccc(-c2cc(-c3c[nH]nc3-c3ccccn3)ccn2)cc1 | 3.81

Biological target: Receptor-type tyrosine-protein kinase FLT3 (Homo sapiens) (UniProt P36888)
Settings: at 1 µM

SMILES | inhibition [%]
Fc1ccc(-c2nn3ccccc3c2-c2ccncc2)cc1 | 2.86
NS(=O)(=O)c1ccc(N/N=C2\C(=O)Nc3ccc4ncccc4c32)cc1 | 73.2
CCc1nn2ncccc2c1-c1ccnc(NC2CC2)n1 | 3.41
O=C(Nc1n[nH]c2cc(-c3ccc(F)cc3)ccc12)C1CC1 | 3.69
CCCN1CCC(c2ccc(Nc3nc(Nc4cc(F)ccc4C(N)=O)c4cc[nH]c4n3)c(OC)c2)CC1 | 20.3
CCCN(CCS(C)(=O)=O)Cc1ccc(-c2ccc3ncnc(Nc4ccc(OCc5cccc(F)c5)c(Cl)c4)c3c2)o1 | 1.93
CCn1cc(-c2ccnc3[nH]ccc23)c(-c2cccc(NC(=O)Nc3ccc(OCc4ccccc4)cc3)c2)n1 | -2.19
CC(C)COC(=O)c1ccc2c(c1)/C(=C/Nc1ccc(S(N)(=O)=O)cc1)C(=O)N2 | 56
NS(=O)(=O)c1ccc(Nc2ncc(-c3ccccc3)o2)cc1 | 78.8
Cc1ccc(O)cc1Nc1ccnc2cc(-c3ccccn3)ccc12 | 4.17
COc1cc2ncn(-c3cc(OCc4ccccc4C(F)(F)F)c(C(=O)N(C)C)s3)c2cc1OC | 0.81
COc1ccc(-c2nn3ncccc3c2-c2ccnc(Nc3ccc4c(c3)OCCO4)n2)cc1 | -0.57
COc1cccc(-n2ncc3c(N/N=C/c4ccc(F)cc4)ncnc32)c1 | 7.87
COc1cc(Nc2nccc(Nc3ccc4c(C)n[nH]c4c3)n2)cc(OC)c1OC | 90.3
COc1ccc(-c2cc3c(N)ncnc3o2)cc1 | -0.84
Nc1ncc(-c2cccc(S(N)(=O)=O)c2)c2scc(-c3ccc(F)c(Cl)c3)c12 | 5.98

SMILES | inhibition [%]
COC(=O)c1sc(-n2cnc3cc(OC)c(OC)cc32)cc1OCc1ccccc1C(F)(F)F | 8.27
Clc1ccc(-c2nn3ncccc3c2-c2ccnc(Nc3ccccc3)n2)cc1 | 4.19
CC(=O)NCc1cccc(C#Cc2cncnc2Nc2ccc(OCc3cccc(F)c3)c(Cl)c2)c1 | -1.41
COc1cc2c(cc1Nc1nc(Nc3ccsc3C(N)=O)c3cc[nH]c3n1)N(C(=O)CN(C)C)CCC2(C)C | 13
Cc1cccc(Nc2ncc(-c3ccccc3)o2)c1 | 81
CCn1c(-c2nonc2N)nc2cnc(Oc3cccc(NC(=O)c4ccc(N(C)C)cc4)c3)cc21 | 1.09
COc1cc(/C=N/Nc2ncnc3[nH]ncc23)ccc1O | 17.4
Fc1cccc(COc2ccc(Nc3ncnc4sc(-c5ccco5)cc34)cc2Cl)c1 | 4.08
CN1CCC(n2cnc(-c3ccc(F)cc3)c2-c2ccnc(Nc3ccccc3)n2)CC1 | 1.93
CNC(=O)c1cccc(C#Cc2cncnc2Nc2ccc(OCc3cccc(F)c3)c(Cl)c2)c1 | 3.22
CCOc1ccc2c(-c3ccnc(Nc4cccc(C(F)(F)F)c4)n3)cnn2n1 | 5.14
CCN1CCC(CC(=O)Nc2n[nH]c3nnc(-c4cccc(F)c4F)cc23)CC1 | 1.44
CN(C)CCOc1ccc(-c2nc(-c3ccncc3)c(-c3ccc4c(c3)CC/C4=N\O)[nH]2)cc1 | 2.62
Cc1cccc2c1NC(=O)/C2=N\Nc1ccc(S(N)(=O)=O)cc1 | 8.43
COc1cccc(-c2c[nH]c3c(N/N=C/c4ccncc4)ncnc23)c1 | 39
